Results published in PubChem BioAssay (NCI).
This is part of a sample that, as a whole, favours compounds with a hit. Of some 83,000 tested, about 20% had one in any assay.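 Compound tested at a single concentration for 48 hours in 96-well plates; a percent growth value below 10 was scored as active.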 Values without a mark were called inactive. Activity calls are given as the source filed them.

Assays:
Test in all cases: NCI-60 one-dose screen, 48 h (100 = growth as untreated, 0 = no growth, -100 = all killed)
NCI-H522 lung = conditions: 10 µM unless noted
A549/ATCC NSCLC = conditions: 10 µM unless noted
COLO 205 colon = conditions: 10 µM
SNB-75 CNS = conditions: 10 µM unless noted
EKVX NSCLC = conditions: 10 µM unless noted
TK-10 renal = conditions: 10 µM unless noted
CAKI-1 renal = conditions: 10 µM unless noted
A498 renal = conditions: 10 µM unless noted
SR leukemia = conditions: 10 µM
OVCAR-4 ovarian = conditions: 10 µM unless noted
SK-OV-3 ovarian = conditions: 10 µM unless noted
BT-549 breast = conditions: 10 µM
HCT-116 colon = conditions: 10 µM unless noted
HT29 colon = conditions: 10 µM unless noted
PC-3 prostate = conditions: 10 µM unless noted
SN12C renal = conditions: 10 µM unless noted
RPMI-8226 leukemia = conditions: 10 µM unless noted
HS 578T breast = conditions: 10 µM unless noted

c1cnc2c(c1)ccc1ncccc12
growth (NCI-H522 lung): 93.8%
growth (A549/ATCC NSCLC): 107%
growth (COLO 205 colon): 110%
growth (SNB-75 CNS): 97.8%
growth (EKVX NSCLC): 94.2%
growth (TK-10 renal): 114%
growth (CAKI-1 renal): 91.7%
growth (A498 renal): 207%
growth (SR leukemia): 110%
growth (OVCAR-4 ovarian): 109%
growth (SK-OV-3 ovarian): 104%
growth (BT-549 breast): 106%
growth (HCT-116 colon): 89.8%

CCC1([N+](=O)[O-])COP(=O)(NCc2cccnc2)OC1 (stereo not given)
growth (NCI-H522 lung): 109%
growth (A549/ATCC NSCLC): 102%
growth (COLO 205 colon): 119%
growth (HT29 colon): 116%
growth (SNB-75 CNS): 104%
growth (PC-3 prostate): 106%
growth (EKVX NSCLC): 106%
growth (SN12C renal): 114%
growth (TK-10 renal): 109%
growth (CAKI-1 renal): 103%
growth (A498 renal): 94.3%
growth (SR leukemia): 105%
growth (RPMI-8226 leukemia): 104%
growth (OVCAR-4 ovarian): 112%
growth (SK-OV-3 ovarian): 94.4%
growth (HS 578T breast): 107%
growth (BT-549 breast): 114%
growth (HCT-116 colon): 103%

C[CH2][Sn]([CH2]C)([CH2]C)[NH]S(=O)(=O)c1ccc(C)cc1
growth (NCI-H522 lung): 110%
growth (A549/ATCC NSCLC): 102%
growth (COLO 205 colon): 128%
growth (HT29 colon): 116%
growth (SNB-75 CNS): 94.6%
growth (PC-3 prostate): 111%
growth (EKVX NSCLC): 99%
growth (SN12C renal): 106%
growth (TK-10 renal): 109%
growth (CAKI-1 renal): 88.6%
growth (A498 renal): 68%
growth (SR leukemia): 99.7%
growth (RPMI-8226 leukemia): 115%
growth (OVCAR-4 ovarian): 103%
growth (SK-OV-3 ovarian): 110%
growth (HS 578T breast): 89.4%
growth (HCT-116 colon): 106%

CNc1ccc(C(=O)CC(O)CCC(C)C2OC(=O)CC(O)CC(=O)CC(O)CC(O)CC(O)CC(O)CC3(O)CC(O)C(C(=O)OC)C(CC(O[C@@H]4O[C@H](C)[C@@H](O)[C@H](N)[C@@H]4O)/C=C/C=C/C=C/C=C/C=C/C=C/C=C/C2C)O3)cc1 (stereo not given in full)
growth (NCI-H522 lung): -13.2% (active)
growth (A549/ATCC NSCLC): -65% (active)
growth (COLO 205 colon): 2.91% (active)
growth (HT29 colon): -21.2% (active)
growth (SNB-75 CNS): 42.6%
growth (PC-3 prostate): 15%
growth (EKVX NSCLC): -9.97% (active)
growth (SN12C renal): -81.3% (active)
growth (TK-10 renal): -47.6% (active)
growth (CAKI-1 renal): 2.61% (active)
growth (A498 renal): -54.2% (active)
growth (SR leukemia): -11.5% (active)
growth (RPMI-8226 leukemia): 18.3%
growth (SK-OV-3 ovarian): 2.49% (active)
growth (HS 578T breast): 6.91% (active)
growth (BT-549 breast): -16.8% (active)
growth (HCT-116 colon): -16.4% (active)
